DRD3 agonist = qHTS of D3 Dopamine Receptor Agonist: qHTS; D(3) dopamine receptor (Homo sapiens), P35462; D3R DiscoveRx beta-arrestin cells, luminescence, 90 min; max activation, %; 410,000 compounds, 0.58% hits; AID 652048, 2013; in the data active = max activation above about 30%; also: 0% is about no effect
Target sequence (P35462 whole entry, looked up): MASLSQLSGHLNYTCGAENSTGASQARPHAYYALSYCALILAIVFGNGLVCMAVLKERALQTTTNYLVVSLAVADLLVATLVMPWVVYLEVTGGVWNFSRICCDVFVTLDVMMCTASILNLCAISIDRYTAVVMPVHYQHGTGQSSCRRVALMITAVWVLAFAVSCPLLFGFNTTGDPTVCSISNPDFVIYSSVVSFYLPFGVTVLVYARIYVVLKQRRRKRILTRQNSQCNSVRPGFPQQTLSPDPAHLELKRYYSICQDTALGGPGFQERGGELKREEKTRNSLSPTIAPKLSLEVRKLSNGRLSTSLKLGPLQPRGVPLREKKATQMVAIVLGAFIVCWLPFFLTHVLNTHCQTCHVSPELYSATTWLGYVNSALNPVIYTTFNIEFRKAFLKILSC
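Agonist-mode cell screen: cells plated at 1500/well and incubated overnight at 37 °C, then exposed to library compounds for 90 min at 37 °C. Detection reagent was added for 30–60 min at room temperature, and luminescence was read.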
S2 tox = Viability Counterscreen for Primary qHTS for Inhibitors of ATXN expression; S2 cells (HEK-293 line with an ATXN2-luciferase reporter) viability, CellTiter-Fluor protease fluorescence, 24 h; Potency, µM (top dose mostly 56.7 µM), actives largely listed as cytotoxic; 400,000 compounds, 0.49% hits; also: potency is read from the fitted curve at half-maximal effect; nearly all actives have a fitted effect of over 40% in size
a7 integrin act = qHTS for Activators of Integrin-Mediated Alleviation for Muscular Dystrophy. alpha7betagal myoblasts, beta-gal FDG fluorescence, 48 h. Potency, µM (series often up to 38.3 µM), without a hit: at the top dose activation, actives largely listed as activators. 350,000 compounds, 0.064% hits;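 also: potency is read from the fitted curve at half-maximal effect; 100% = response of the positive control SU9516; nearly all actives have a fitted effect of over 60% in size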
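alpha7betagal+/- myoblasts (passage 13, 250/well) treated 48 h at 37C with compounds at 1:260 dilution of DMSO stock. Lysed, then beta-galactosidase activity read as FDG fluorescence (ex 480/em 540) after 30 min, with pre-read for autofluorescence.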
IL1B secr inh = qHTS for Inhibitors of Inflammasome Signaling: IL-1-beta AlphaLISA Primary Screen | 360,000 compounds, 4.7% hits | THP-1 LPS/ATP IL-1B secretion, AlphaLISA, 16 h; active compounds read low | activity change, % at 57.5 µM; in the data active = activity change below about -50%; inconclusive = mostly about -30% to -49%; also: % is scaled to controls: 0 for no effect and ±100 for the full control effect
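THP-1 cells pretreated 1 hr with compounds (up to 57.5 uM final), then stimulated with LPS (250 ng/mL final) plus ATP (1.25 mM final); secreted IL-1B measured by AlphaLISA after 16 hr, decreased signal indicating inhibition.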
D3 antag = qHTS of D3 Dopamine Receptor Antagonist: qHTS; max response, negative = inhibition, %; 360,000 compounds, 2.5% hits; D3R cells, DiscoveRx beta-arrestin luminescence, antagonist mode; active compounds read low; D(3) dopamine receptor (Homo sapiens), P35462; AID 652054, 2013; in the data active = max response below about -50%; inconclusive = no clear call, values can overlap the other calls; also: % is scaled to controls: 0 for no effect and ±100 for the full control effect
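Cells plated overnight at 1500 cells/well, then exposed to library compounds with dopamine controls for 90 minutes at 37 degrees C. DiscoveRx reagent added for 30–60 minutes at room temperature; luminescence read, quantitative HTS format.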
ATXN2 expr inh = Primary qHTS for Inhibitors of ATXN expression; HEK-293 ATXN2-luciferase reporter, luminescence, 24 h; Potency, µM (doses to about 57 µM), for the others: top-dose activity change, negative = inhibition, actives largely listed as inhibitors; 360,000 compounds, 0.72% hits; AID 1745845, 2022; also: potency is read from the fitted curve at half-maximal effect; % is scaled to controls: 0 for no effect and ±100 for the full control effect; nearly all actives have a fitted effect of over 55% in size
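ATXN2-luciferase reporter cells (luciferase flanked by upstream and downstream ATXN2 gene portions) were treated 24 h at 37 °C with compounds at up to 57 uM. SteadyGlo luminescence gave expression; GF-AFC fluorescence gave viability.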
An asterisk follows results filed as active; i = inactive; ? = inconclusive; . = no result given; [ ] = another dose, or the depositor's remark. Sampled rows, rich in hits. Any-hit rate of the full collection: about 7%. Unless noted, calls follow the shape of the dose curve; as a rule, active = well fitted curve in the direction sought with a large enough effect; inconclusive = small, poorly fitted or top-dose-only effect, or another doubt; inactive = no such curve, though single readings can be large; an effect the other way counts as inactive or inconclusive.

SMILES	DRD3 agonist	S2 tox	a7 integrin act	IL1B secr inh	D3 antag	ATXN2 expr inh
COc1cc(/C=C/C(=O)N2C(=O)c3cccc(N)c3C2=O)cc(OC)c1OC	-10	.	-27%	-20	-82*	?
COCCN1C(=O)N[C@@H](c2cccc(C(F)(F)F)c2)[C@H](C(=O)OC)[C@H]1C	-8	i	2%	6	-13	-6%
O=S(=O)(c1cnc(Cl)c(Cl)c1)N1CCc2ccccc21	-17	i	-45%	-65*	-15	.
Nc1[nH]nc2nc3ccccc3cc12	4	?	0%	7	7	-7%
O=C(CCc1nc(-c2ccccc2F)no1)NCc1ccco1	1	i	4%	10	-88*	3%
C=CCSc1nnc(CNC(=O)c2ccc(Cl)cc2)n1CC	-11	i	18%	-69*	-8	33%[11.3 µM]
CC(=O)NCCc1nc2cc(NS(=O)(=O)c3ccc(Cl)cc3)ccc2n1C	-6	i	-25%	-3	-4	.
COc1ccc(Br)c(C(=O)N2CCN(S(=O)(=O)c3cccs3)CC2)c1	15	i	6%	0	11	.
O=C(CN1CCOCC1)NNc1nc(-c2ccccc2)c2cc(Br)ccc2n1	8	i	-27%	?	17	-39%
C(=C\c1ccccc1)/CN1CCN(C(c2cccc3ccccc23)c2nnnn2C2CCCC2)CC1 (stereo not given)	-13	?	.	?	-99*	-18%
O=C(c1ccc2c3c(cccc13)CC2)C1CCCN(Cc2ccncc2)C1 (stereo not given)	-16	i	-46%	?	-53*	.
Nc1nnc(SCC(=O)Nc2sc3c(c2C(=O)c2ccccc2)CCCC3)s1	6	i	-19%	-3	8	-29%
Cc1nn(Cc2c(F)c(F)c(F)c(F)c2F)c(C)c1NC(=O)c1ccnn1C	7	i	7%	7	-3	4%
CCOC(=O)C(CCSC)Nc1nc(Cl)nc(Nc2ccc(Cl)cc2)n1 (stereo not given)	-13	i	31%	4	-58*	0%
C=CCNC(=S)NNC(=O)c1ccc(OCCC)cc1	-11	i	-34%	-1	57	4%
CC(C)(C)NC(=O)Nc1cccc(Cl)c1Cl	-6	i	-11%	22	-10	-10%
CC(C)c1ccc(CNc2ccc([N+](=O)[O-])cn2)cc1	-12	i	-7%	?	?	130%
Cc1ccc(Nc2cc(C)c3ccc(O)cc3n2)cc1C	-19	i	-23%	-18	-57*	.
CN(C)S(=O)(=O)c1cccc(NC(=S)Nc2cc(Cl)cc(Cl)c2)c1	-2	i	5%	-70*	15	?
CCc1ccc(C(=O)c2cn(CC(=O)Nc3ccc(F)cc3)c3ccc(F)cc3c2=O)cc1	-10	?	.	.	.	0%
CC1CCN(CCCCOc2ccc(Br)cc2)CC1	-18	i	-57%	-10	-52*	-4%
COc1cc2c(cc1OC)C(Cc1ccccc1[N+](=O)[O-])=NCC2	-6	i	-23%	12	-11	4%
COc1cccc(OCc2nc3ccccc3n2CCOc2cccc(C)c2)c1	-2	?	.	.	.	-3%
CC(C)n1cc(C(=O)c2cc(Br)ccc2O)cc(C#N)c1=O	6	i	5%	-18	-67*	-7%
N=c1n(CC(=O)c2ccc(Br)s2)c2ccccc2n1Cc1ccccc1	-9	?	-17%	-104*	19	.
O=C(CSc1ccc2nnc(-c3ccc(F)cc3)n2n1)N1CCCc2ccccc21	0	i	-19%	-7	34	-11%
CC1CCCCN1CCNC(=O)c1ccc2c(=O)n(Cc3ccc(Cl)cc3)c(=S)[nH]c2c1 (stereo not given)	-14	i	-42%	-97*	-10	?
CN(C)c1nc2ccc(OCCN3CCCCC3)cc2s1	-3	?	11%	5	-68*	50%
CC1(C(=O)NS(=O)(=O)c2cccc(Cl)c2)CCN1C(=O)Cc1ccc(Cl)cc1Cl (stereo not given)	-26	i	.	-19	-83*	-6%
